Source: PubChem BioAssay AID686978 (National Center for Advancing Translational Sciences (NCATS), 2013)
In all, about 420,000 compounds went through this assay and about 64,000 (15%) were called active. About 27% were inconclusive and are not listed. These entries were drawn from the full list. Values without a mark were called inactive. Calls follow the shape of the dose curve; as a rule, active = well fitted inhibition curve with a large enough effect; inconclusive = small, poorly fitted or top-dose-only effect; inactive = flat fitted curve, though single readings scatter.

Assay: qHTS for Inhibitors of human tyrosyl-DNA phosphodiesterase 1 (TDP1): qHTS in cells in absence of CPT; also: nearly all actives have a fitted effect of over 55% in size
Conditions: DT40 Tdp1-/- hTDP1 cells, no CPT, ATP luminescence, 48 h; activity change, negative = growth inhibition: at 46.2 µM (top of the series)
Method in brief: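 Stably hTDP1-transfected Tdp1-null chicken DT40 cells were treated with library compounds minus camptothecin and grown for at least 48 hr at 37 °C, after which cellular ATP was quantified by luminescence.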
% is scaled to controls: 0 for no effect and ±100 for the full control effect; potency is read from the fitted curve at half-maximal effect.

SMILES	activity change, negative = growth inhibition [%]	Potency
Cc1cc(C)cc(NC(=O)C2CCN(c3nc(C)cc(C)n3)CC2)c1	-8.01	
COc1ccc(S(=O)(=O)N2CCOCC2)cc1NC(=O)COc1ccccc1	-24.6	
CCc1cccc2c(=O)c(C(=O)NCCCOC)c[nH]c12	-8.95	
CCOc1ccccc1-c1nc(CN2CCC(C(=O)N3CCOCC3)CC2)c(C)o1	0.579	
CCCC1(C(=O)OC)NC(c2ccco2)C2C(=O)N(C)C(=O)C21 (stereo unspecified)	10.1	
COCCNc1nc2nonc2nc1N(C)Cc1ccc(C)cc1	-6.6	
O=C1CCCC(O)=C1N=Nc1ccc2ncsc2c1	-12.3	
Cc1cc(C)n(C(=O)c2ccc(C)c(S(=O)(=O)N3CCOCC3)c2)n1	-0.443	
CN(C)C(=O)N1CCNCC1	1.26	
CC1CN(CCOc2ccccc2[N+](=O)[O-])CC(C)O1 (stereo unspecified)	-23.7	
NC1=NOC(=O)C1C1CCCCC1 (stereo unspecified)		18.4 µM (active)
O=C(O)c1ccc(-n2cccc2)cc1O	7.21	
COc1ccc(Cn2c(=O)[nH]c3cc(C(=O)N4CCN(C(=O)c5ccco5)CC4)ccc3c2=O)cc1		11.2 µM (active)
CC(=O)N1CCN(c2cccc(C)c2C)CC1		inactive
CC(C)C(NC(=O)C1CCC(C(C)(C)C)CC1)C(=O)NCCCN1CCCCC1 (stereo unspecified)	-16.1	
CC(=O)c1cccc(NC(=O)N2CCCC2C(=O)NCCc2ccccc2)c1 (stereo unspecified)	0.243	
COc1cccc(N(C(=O)CNC(=O)c2ccco2)C(C(=O)NC2CCCCC2)c2cccnc2)c1 (stereo unspecified)	-7.84	
Cc1cccc(NC(=O)N2CCN(C)c3ncccc32)c1C	-13.9	
Cc1ccc(S(=O)(=O)N(NC2=NS(=O)(=O)c3ccccc32)C(=O)c2ccccc2)cc1	-14.8	
Cc1cccc(NC(=O)CSc2nc3c(c(=O)[nH]2)CCCC3)c1C	-8.26	
CCCC1CCC(=NNC(=S)NCCc2ccccc2)CC1 (stereo unspecified)		7.31 µM (active)
Cc1cnc(CN(C)C(=O)CC2C(=O)NCCN2Cc2cccc(F)c2F)[nH]1 (stereo unspecified)	-2.17	
CC(NC(=O)c1ccc(S(=O)(=O)Nc2ccccc2)cc1)c1ccc(S(N)(=O)=O)cc1 (stereo unspecified)	3.6	
Cc1ccccc1NC(=O)CN1C(=O)N/C(=C\c2cccn2-c2cccc(C(=O)O)c2)C1=O	-5.12	
COc1ccc(-c2nnc3n2CCCCC3)cc1	-10.5	
CCc1ccc(N2CC(C(=O)N3CCCCCC3)CC2=O)cc1 (stereo unspecified)		inactive

SMILES	activity change, negative = growth inhibition [%]	Potency
CCOC(=O)c1cnc2c(C)cc(C)cc2c1Nc1ccc(N2CCOCC2)cc1		5.8 µM (active)
CC(C)c1cccc(C(C)C)c1Nc1cn[nH]c1		20.6 µM (active)
Cc1c(Cl)cccc1NC(=S)NCC(O)c1ccccc1 (stereo unspecified)	-6.15	
Cc1ccc2sc(NNC(=O)c3ccc4c(c3)OCCO4)nc2c1C	-29	
Cn1cc(C(=O)c2ccc(Cl)cc2Cl)cc1C(=O)NN	-21.6	
C/C(=N\NC(=O)COc1c(C)cccc1C)c1cccs1	-27.7	
COc1ccc(Nc2nc(=O)[nH]nc2C)cc1	-0.528	
C=CCn1c2c(c3ccccc31)CCC2	-24.3	
Cc1c(CN2CCCC(C(=O)c3cccc(Cl)c3)C2)c(=O)n(-c2ccccc2)n1C (stereo unspecified)	-10.5	
NS(=O)(=O)c1ccc(CCNC(=O)NC2CCCCC2)cc1	1.16	
COc1ccccc1N1CCN(C(=O)c2cc(=O)c3cc(C)cc(C)c3o2)CC1		0.0082 µM (active)
CCc1c(C)[nH]c(=S)c(C#N)c1C	-9.03	
O=C(CNC(=O)c1ccccc1F)OCC(=O)c1c[nH]c2ccccc12	15	
COc1ccccc1N1CCN(CC(=O)NC(=O)NCc2ccco2)CC1	-5.84	
CCc1nn(CC(=O)N2CCN(CC)CC2)c(=O)c2cccn12	-0.686	
Cc1ccc(Cn2c(C)c3cnn(CC(=O)NCCN4CCOCC4)c(=O)c3c2C)cc1	-3.15	
O=C1C(=O)N(CCCO)C(c2ccccc2)/C1=C(\O)c1ccc(Br)cc1 (stereo unspecified)	-1.82	
OCCCNc1nccc(-c2cc(Nc3cccc(Cl)c3)ncn2)n1		0.731 µM (active)
C/C(=N\NC(=O)c1ccccc1F)c1ccccn1		0.517 µM (active)
CC(C)CN(CC(C)C)C(=O)CN1c2cccc3cccc(c23)S1(=O)=O	6.03	
CCOC(=O)c1ccc(NC(=O)c2csc3c2CCCCC3)cc1		14.6 µM (active)
Cc1ccc2c(c1)N(CC(=O)N1CCC(O)CC1)C(=O)CO2	8.57	
Cc1nnc(SCc2cccc(Cl)c2)n(N)c1=O	2.72	
Cc1[nH]c2ccccc2c1/C=N/NC(=O)CNC(=O)c1ccc2c(c1)OCO2	-24.4	
O=C(CCc1nc2ccccc2c(=O)[nH]1)OCC(=O)c1cccc(Cl)c1	-24.5	
